An excerpt weighted towards active compounds, which were near 1.9% of everything screened.
CXXC DNA block = qHTS Fluorescence Polarization Assay for Inhibitors of MLL CXXC domain - DNA interaction. Histone-lysine N-methyltransferase 2A (Homo sapiens), Q03164. AID 2662, 2010. Potency, µM (highest dose often 115 µM), inactives show top-dose activity change, negative = inhibition, hits mostly inhibitors. MLL-CXXC / FITC-HOXA9 DNA fluorescence polarization. 290,000 tested, 0.037% active; active means well fitted inhibition curve with a large enough effect in the polarisation, with a control signal flat, not every such curve was filed as active; inconclusive means small, poorly fitted or top-dose-only effect, or effect the other way, or a change in a side signal; inactive means no such curve, though single readings can be large or run the other way; the % refers to the polarisation; further: potency means the concentration at half of the fitted maximal effect
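Purified MLL-CXXC (added from a 7 uM solution) was preincubated 5 min at ambient with pinned compounds in 50 mM Tris-HCl pH 7.5, 50 mM NaCl, 1 mM DTT, 0.05% BSA. Fluorescein-labeled HOX-A9 DNA (50 nM solution) followed, 30 min, then polarization read.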
Menin-MLL TR inh = qHTS Assay for Inhibitors Targeting the Menin-MLL Interaction in MLL Related Leukemias: Competition With Texas Red Labeled MLL-derived Mutant Peptide | Menin + Texas Red MLL mutant peptide, fluorescence polarization | Potency, µM (top dose mostly 61.6 µM), inactives show at the highest dose FP activity change, negative = inhibition, usual class: inhibitors | 270,000 tested, 0.23% active | AID 1768, 2009; active means well fitted inhibition curve with a large enough effect in the polarisation, with a control signal flat, not every such curve was filed as active; inconclusive means small, poorly fitted or top-dose-only effect, or effect the other way, or a change in a side signal; inactive means no such curve, though single readings can be large or run the other way; the % refers to the polarisation; further: potency means the concentration at half of the fitted maximal effect; % of control where 0% means no effect
Epigenetic derep = Quantitative High-Throughput Screen for Regulators of Epigenetic Control | murine LDR cells, GFP reporter derepression, 30 h | Potency, µM (doses to about 53.9 µM), for inactives: top-dose GFP activation, actives largely listed as activators | 280,000 tested, 0.2% active | AID 1865, 2009; active means well fitted activation curve with a large enough effect; inconclusive means small, poorly fitted or top-dose-only effect; further: potency means the concentration at half of the fitted maximal effect; % of control where 0% means no effect; nearly all actives have a fitted effect of over 60% in size
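Derepression of a silenced CMV-GFP reporter in murine LDR cells is scored by enumerating GFP-positive cells with a laser-scanning microplate cytometer after 30 hours of treatment at 37 C.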
Menin MLL FP FL = qHTS Assay for Inhibitors Targeting the Menin-MLL Interaction in MLL Related Leukemias: Competition With Fluorescein Labeled MLL-derived Peptide. Fluorescence polarization, fluorescein-MLL peptide displacement from menin. FP activity change, % at 61.4 µM. AID 1766, 2009. 290,000 tested, under 10 active; active means well fitted curve in the direction sought with a large enough effect in the polarisation, not every such curve was filed as active; inconclusive means small, poorly fitted or top-dose-only effect, or effect the other way, or a change in a side signal; inactive means no such curve, though single readings can be large or run the other way; the % refers to the polarisation; further: % of control where 0% means no effect
PINK1 expr mod = A Quantitative High throughput Screen to Identify Chemical Modulators of PINK1 Expression; 410,000 tested, 0.2% active; Potency, µM (series often up to 76.6 µM), for inactives: top-dose activation (PINK1 increase), most hits filed as activators; PINK1 immunofluorescence, high-content cytometry, 24 h; active means well fitted activation curve with a large enough effect; inconclusive means small, poorly fitted or top-dose-only effect; cell line not stated here; further: potency means the concentration at half of the fitted maximal effect; % of control where 0% means no effect; nearly all actives have a fitted effect of over 65% in size
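Measures PINK1 amount and localization on or inside mitochondria by immunofluorescence. Stable cells get compounds at 5 concentrations for 24 hours before fixation and staining; CCCP controls included.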
ClpP mod = qHTS Assay for Activators of ClpP; Potency, µM (top dose mostly 57.5 µM), without a hit: at the highest dose activity change, negative = active; purified B. subtilis ClpP, FRET peptide cleavage, 20 min; 340,000 tested, 1.9% active; active means well fitted falling curve with a large enough effect; inconclusive means small, poorly fitted or top-dose-only effect; inactive means no such curve, though single readings can be large or run the other way; further: potency means the concentration at half of the fitted maximal effect; the source files actives as falling curves though it sought activators and does not explain the sign; nearly all actives have a fitted effect of over 65% in size
Target sequence (P80244 whole entry, looked up): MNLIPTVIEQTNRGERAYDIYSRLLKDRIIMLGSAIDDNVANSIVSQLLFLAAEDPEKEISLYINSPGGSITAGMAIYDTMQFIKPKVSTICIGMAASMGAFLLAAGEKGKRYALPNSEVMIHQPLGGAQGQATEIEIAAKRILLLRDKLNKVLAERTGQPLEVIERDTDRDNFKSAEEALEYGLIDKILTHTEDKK
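Buffer: 100 mM Tris/HCl pH8, 100 mM KCl, 0.05% low protease BSA, 2.5% glycerol, 0.01% Tween-20. ClpP 10 microg/mL final; 20 min RT; delta FRET normalized to ADEP and DMSO controls.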
The depositor's hits bear a star; u = inconclusive; x = not tested or not shown; [ ] = dose if it differs, or a comment.

SMILES	CXXC DNA block	Menin-MLL TR inh	Epigenetic derep	Menin MLL FP FL	PINK1 expr mod	ClpP mod
COC(=O)c1[nH]c2ccc(C)cc2c1NC(=O)CN1CCc2cc(OC)c(OC)cc2C1	13%	6%	0%	2	1%	u
CCc1c(C)sc(NC(=O)CSc2nc3c(c(C(F)(F)F)n2)CCc2ccccc2-3)c1C#N	6%	-28%	1%	8	16µM*	-1%
Cc1ccc(S(=O)(=O)N2CCCc3cc(NS(=O)(=O)c4cc(F)ccc4F)ccc32)cc1	x	x	1%	x	2%	0%
O=C(Cn1c(=O)oc2cc(S(=O)(=O)N3CCCC3)ccc21)NC1CCCc2ccccc21 (stereo unspecified)	23%	32µM*	-1%	7	2%	2%
CCc1nnc(SCc2cn3c(C)cc(C)nc3n2)n1N	-9%	-20%	5%	1	1%	11µM*
COC(=O)c1[nH]c2ccc(Cl)cc2c1NC(=O)CCN1CCN(C2CCCCC2)CC1	-1%	-14%	-1%	0	-4%	-25%
COc1cc(=O)n2c(c1C(=O)N(C)Cc1ccsc1)CCN(Cc1c(C)nc3sccn13)CC2	x	x	x	x	0%	x
Cc1ccc(C)c(NC(=O)c2ccc3ccccc3n2)c1	-7%	3%	0%	3	9%	35µM*
Cc1cc(C)n2c(SCC(=O)Nc3ccccc3C#N)nnc2n1	x	x	x	x	2%	-9%
Cc1cccc(-n2c(=O)[nH]c3c(C(N)=O)nc(C(C)C)nc32)c1	-9%	12%	-1%	-4	0%[38.3 µM]	22µM*
CCn1c(CNC(=O)c2ccccc2Br)nnc1SCC(=O)Nc1nncs1	u	-22%	x	1	2%	14µM*
CN(Cc1cnc2ccccn12)C(=O)c1cc(NC(=O)c2ccccc2)cc2ncn(C3CCCC3)c12	x	x	x	x	1%	x
CCC(C)/C=C/C1=CC2=C(Cl)C(=O)C3(C)OC(=O)C(C(=O)C(C)C(C)O)C3C2=CO1 (stereo unspecified)	-18%	-7%	3%	2	0%	22µM*
CC(=O)CCc1c(C)[nH]c2ccc(NC(C)=O)cc2c1=O	-5%	-9%	1%	0	1%[38.3 µM]	25µM*
CCn1c(-c2ccc(-c3ccccc3)cc2)c[nH]c1=S	31%	-6%	-4%	3	-2%	u
c1ccc(CNCCNCc2ccccc2)cc1	3%	-2%	x	u	x	x
CC(C)Cn1cc(C(=O)N2CCOCC2)c2c3ccccc3n(C)c2c1=O	-6%	4%	-2%	2	17%[38.3 µM]	16µM*
O=Cc1cn(-c2ccccc2)nc1-c1cc2c(ccc3ccccc32)oc1=O	19%	-12%	1%	0	0%	5.6µM*
Cc1nonc1CN(C)C(=O)C1CC12CCN(C(=O)/C=C/c1cccc(Cl)c1)CC2 (stereo unspecified)	x	x	x	x	0%	x
CCC1CCCCN1CC(O)Cn1c2ccccc2n2c(=O)cc(C)c(C#N)c12 (stereo unspecified)	u	u	3%	2	-1%	28µM*
C/C(=C\C(=S)Nc1ccccc1)Nc1ccc2ccccc2c1	0%	18%	-2%	0	16%	35µM*
CCSc1nc(-c2ccc(OC)cc2)ccc1C#N	-2%	44%	1%	2	0%	28µM*
c1ccc(-c2cc(-c3ccncc3)nc3ccc4ccccc4c23)cc1	7%	-2%	1%	2	-2%	22µM*
Cc1ccc(Sc2c(C#N)c(-c3ccccc3)nn2C)cc1	0%	0%	1%	-1	10µM*	0%
COC(=O)c1ccccc1NC(=O)NCc1cccnc1	0%	13%	-1%	-3	-2%	28µM*
SMILES	CXXC DNA block	Menin-MLL TR inh	Epigenetic derep	Menin MLL FP FL	PINK1 expr mod	ClpP mod
CC(=O)c1cccc(NC(=O)COc2ccccc2C(=O)Nc2ccccc2)c1	x	x	x	x	0%	-4%
COc1ccc(C2(C(=O)NCC3Cc4cccc(-c5nc(C)cnc5C)c4O3)CCCC2)cc1 (stereo unspecified)	x	x	x	x	2%	x
Cc1cc2nc3c(c(=O)n2[nH]1)CCCC3	1%	-4%	-1%	-1	-1%	-17%
CC1=C[C@@H](O)CC(C)(C)[C@@H]1/C=C/C(C)=C/C=C/C(C)=C/C=C/C=C(C)/C=C/C=C(C)/C=C/C1=C(C)C[C@H](O)CC1(C)C	6%	-17%	x	-2	x	x
CCN(CC)c1ccc(/C=C(/C#N)c2nc3ccc(C)cc3[nH]2)c(OC(C)C)c1	u	-42%	5µM*	u	u	-1%
O=c1oc(-c2cccs2)nc2ccc(Br)cc12	0%	u	1%	5	u	28µM*
N#Cc1c(N)nc2c(c1-c1ccncc1)CCCCC2	-7%	-14%	3%	0	-5%[38.3 µM]	22µM*
N#Cc1ccccc1NC(=O)CSc1nc(-c2ccccc2)cc(C(F)(F)F)c1C#N	x	x	13µM*	x	10%	-9%
CCCN1CNc2c(c(=O)[nH]c(=S)n2CCc2ccccc2OC)C1	x	x	x	x	-1%	0%
COC(=O)c1sc2ncccc2c1OCc1ccc(Cl)cc1	98%	0%	-1%	1	0%	35µM*
Cc1ccc(-c2nn(-c3ccccc3)cc2C2CC(c3cccs3)=NN2C(=O)CCCC(=O)O)cc1 (stereo unspecified)	0%	9%	1%	1	-3%	-26%
CCCCCCCCN1[C@@H](CC(C)=O)c2ccc(/C=C/C(C)=O)cc2S1(=O)=O	x	x	x	x	x	0%
COc1ccc(-c2csc(NC(=O)c3ccccc3NS(=O)(=O)c3ccc(C)cc3)n2)cc1	0%	u	0%	7	14µM*	u
O=S(=O)(NCCNC/C=C/c1ccc(Br)cc1)c1cccc2cnccc12	-3%	-1%	-1%	-2	x	x
O=C(CN1Cc2ccccc2OC(c2ccsc2)C1)N1CCC(c2nc3ccccc3[nH]2)CC1 (stereo unspecified)	x	x	x	x	2%	x
Cc1cc(/C=N/NC(N)=S)c(O)c(/C=N/NC(N)=S)c1	u	x	1%	u	45µM*	x
COc1ccc(C(=O)/C(C#N)=N/Nc2ccc([N+](=O)[O-])cc2)cc1	-15%	u	-2%	13	4.5µM*	3%
CCOC(=O)C1CCN(S(=O)(=O)c2ccc(-c3nc4ccccc4s3)s2)CC1	-4%	22%	2%	6	u	25µM*
CCOC(=O)Cc1cc(=O)n2[nH]c(-c3ccccc3)cc2n1	-3%	-5%	-1%	3	6%[38.3 µM]	28µM*
